Shown are actives, neighbours in structure and some others; about 5.8% of the full set was active somewhere.
12-LOX inh – ALOX12 (human) lipoxygenase inhibition; P18054; purified 12hLO, xylenol orange hydroperoxide absorbance; Potency, µM (titrated, usually from 108 µM), for the others: at the top dose activity change, negative = inhibition, hits mostly inhibitors; actives 1.1% (n = 580,000); AID 1671190; note: % is set by controls: 0 for no effect and ±100 for the full control effect
Target sequence (P18054 whole entry, looked up): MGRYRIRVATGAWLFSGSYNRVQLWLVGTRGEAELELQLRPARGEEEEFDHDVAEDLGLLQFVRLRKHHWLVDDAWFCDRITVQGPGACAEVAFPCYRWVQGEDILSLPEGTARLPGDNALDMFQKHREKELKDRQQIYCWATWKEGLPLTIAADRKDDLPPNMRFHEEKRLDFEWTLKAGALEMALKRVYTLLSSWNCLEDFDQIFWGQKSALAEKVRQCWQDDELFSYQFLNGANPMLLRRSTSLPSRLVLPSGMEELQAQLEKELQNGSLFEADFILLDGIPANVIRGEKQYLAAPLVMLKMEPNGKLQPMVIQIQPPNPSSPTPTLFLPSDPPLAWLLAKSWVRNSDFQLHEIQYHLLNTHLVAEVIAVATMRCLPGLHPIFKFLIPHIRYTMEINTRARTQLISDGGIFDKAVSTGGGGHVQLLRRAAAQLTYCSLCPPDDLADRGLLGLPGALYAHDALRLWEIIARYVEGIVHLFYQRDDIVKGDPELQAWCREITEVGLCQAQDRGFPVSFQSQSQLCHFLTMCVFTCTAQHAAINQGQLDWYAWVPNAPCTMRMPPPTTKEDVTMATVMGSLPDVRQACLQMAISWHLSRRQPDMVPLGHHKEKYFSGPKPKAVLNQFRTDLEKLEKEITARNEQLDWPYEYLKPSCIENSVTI
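Hydroperoxide product was detected by ferrous iron/xylenol orange as the 573 to 405 nm absorbance ratio. Arachidonic acid at 40 uM (final) was turned over for 30 min at room temperature by 150 nM human 12hLO, pH 7.0 Hepes buffer, after 15 min compound preincubation.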
SW480 rereplic – inducers of DNA re-replication in SW480 colon cancer cells; Potency, µM (top dose mostly 46.1 µM), for the others: top-dose re-replication activation, hits mostly activators; AID 624297; actives 1.8% (n = 340,000); SW480 DNA re-replication, Hoechst DNA content imaging, 48 h; note: % of control where 0% means no effect; nearly all actives have a fitted effect of over 55% in size
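First, 250 cells per well were seeded. Next, compound or vehicle (23 nL) was pinned in, plates sat 48 hr at 37 C. Finally Hoechst was added for 40 min before fluorescence scanning.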
KB-V1 cytotox – KB-V1 MDR subline cytotoxicity; KB-V1 MDR cells viability, CellTiter-Glo, 72 h; Potency, µM (top dose mostly 46.1 µM), actives largely listed as cytotoxic; actives 3.4% (n = 400,000); note: % is set by controls: 0 for no effect and ±100 for the full control effect; nearly all actives have a fitted effect of over 60% in size
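Drug-selected KB-V1 cells, grown in DMEM lacking phenol red with 10% FBS, receive compound titrations; after three days at 37 degrees C, surviving cell ATP is quantified by CellTiter-Glo luminescence and responses normalized and curve-fitted.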
MCF10A rereplic – DNA re-replication induction in MCF 10a cells; Potency, µM (series often up to 46.1 µM), inactives show at the highest dose activity, positive = re-replication, actives largely listed as activators; MCF 10A DNA re-replication, Hoechst nuclear intensity, 48 h; actives 2.9% (n = 350,000); note: % of control where 0% means no effect; nearly all actives have a fitted effect of over 50% in size
KB-3-1 cytotox – KB-3-1 parental cell cytotoxicity. KB-3-1 viability, CellTiter-Glo ATP luminescence, 72 h. Potency, µM (top dose mostly 46.1 µM), most hits filed as cytotoxic. actives 1.4% (n = 400,000); note: % is set by controls: 0 for no effect and ±100 for the full control effect; nearly all actives have a fitted effect of over 60% in size
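KB-3-1 parental drug-naive adenocarcinoma cells in DMEM/10% FBS, incubated 72 h at 37 C with pin-transferred compounds across a concentration series. Viability by CellTiter-Glo luminescence; concentration-response curves fitted after normalization.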
PINK1 expr mod – modulators of PINK1 expression | PINK1 immunofluorescence, high-content cytometry, 24 h | Potency, µM (top dose mostly 76.6 µM), without a hit: at the top dose activation (PINK1 increase), hits mostly activators | actives 0.2% (n = 410,000) | AID 624263; active = well fitted activation curve with a large enough effect; inconclusive = small, poorly fitted or top-dose-only effect; cell line not stated here; note: % of control where 0% means no effect; nearly all actives have a fitted effect of over 65% in size
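Decision-based qHTS: stable cells, 24 h exposure to five compound concentrations, CCCP as control. Fixed cells stained for PINK1 plus nuclear, mitochondrial and cell markers, cytometer read.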
Numbers without * were called inactive; i = inactive; ? = inconclusive; / = not tested or not shown; [ ] = another dose, or the depositor's remark. Unless noted, calls come from the whole dose curve; as a rule, active = well fitted curve in the direction sought with a large enough effect; inconclusive = small, poorly fitted or top-dose-only effect, or another doubt; inactive = no such curve, though single readings can be large; an effect the other way counts as inactive or inconclusive. Potency is the fitted concentration of half-maximal effect.

SMILES	12-LOX inh	SW480 rereplic	KB-V1 cytotox	MCF10A rereplic	KB-3-1 cytotox	PINK1 expr mod
COc1ccc(Cl)cc1NC(=S)NCCN1CCOCC1	-28%	?	i	0.46µM*	i	5%
Cc1cc(C)c(S(=O)(=O)Nc2ccc3oc4c(c3c2)C(=O)CC(C)(C)C4)cc1C	-22%	/	i	/	i	3%
Cc1ccc(C(=O)N/C(=C/c2ccc(-c3cccc([N+](=O)[O-])c3)o2)C(=O)NC(C)C)cc1	10%	0%	3.7µM*	20%	i	5%
CCOC(=O)C1C(=O)CC(C)(O)C(C(=O)OCC)C1c1ccc(N(CC)CC)cc1 (stereo unspecified)	0%	0%	i	20%	i	1%
CN(C)c1ccc(C=O)cc1	8%	/	?	/	?	2%
COC(=O)[C@@]12C[C@@H](CC(=O)NCC34CC5CC(CC(C5)C3)C4)C(=O)N(Cc3ccccc3)C1=CCC(C)(C)C2	-28%	/	23µM*	/	?	/
O=C(Nc1ccccc1)N1CCCN(c2c(Cl)cncc2Cl)CC1	174%	8%	i	6%	i	0%
CC(=O)NC(NC(C)=O)c1ccccc1F	-8%	/	/	/	/	/
CCN(CC)C(=O)CSc1nc2ccccc2c(=O)n1CC	?	2%	i	-17%	i	-2%
Cc1nn(-c2cc(N3CCCCCC3)ccc2[N+](=O)[O-])c(=O)c2ccccc12	-13%	11%	3.7µM*	12%	i	3%[38.3 µM]
Cc1cccc(CNC(=O)c2sc(=O)n(Cc3ccc(S(C)(=O)=O)cc3)c2C)c1	11%	/	15µM*	/	?	-1%
Cc1ccc(C(O)(C(=O)NNc2ccccn2)c2ccc(C)cc2)cc1	6%	0%	i	7%	i	1%
O=C1NC(=NC2CCCCC2)C2(CCN(Cc3ccccc3)C2)N1c1cc(F)cc(F)c1 (stereo unspecified)	0%[6.33 µM]	/	/	/	/	/
Clc1ccc(-c2nnnn2-c2ccc(Cl)cc2)cc1	?	-11%	i	8%	?	3%
Cc1ccc(C(=O)Nc2ccccc2-c2ccccc2)cc1S(=O)(=O)Nc1cccc(C)c1C	-5%	12%	i	0%	i	-6%[38.3 µM]
CCOc1ccc(Nc2nc(Cc3nnc(SCC(=O)c4ccc(C)c(C)c4)o3)cs2)cc1	-1%	?	13µM*	13%	i	0%[38.3 µM]
CCOCCn1c(COc2ccc(C)cc2)nc2ccccc21	-14%	104%	16µM*	19%	?	9%
CCc1cc(SC#N)cc(CC)c1NC(=O)CCl	-27%	23µM*	?	16µM*	21µM*	-3%
COc1ccc(CNCc2ccco2)cc1OCc1ccccc1	?	-2%	i	2%	i	-3%[38.3 µM]
O=C(CN1C(=O)NC(c2ccc(Cl)cc2)C2=C1COC2=O)Nc1ccc(Cl)cc1F (stereo unspecified)	8.9µM*	/	/	/	/	/
Cc1[nH]c2ccccc2c1/C=N/NC(=O)c1ccccc1	34%	1%	i	3%	i	1%
CC1(C(=O)NCc2ccccc2)Cc2c(-c3ccc4c(c3)OCO4)ccnc2O1 (stereo unspecified)	7%	/	2.1µM*	/	4.6µM*	6%
N#Cc1cccc(C(=O)Nc2ccc3ncnc(N4CCCCC4)c3c2)c1	0%	/	/	/	/	/
CCc1ccc(OC(=O)c2ccc(OC)c(I)c2)c(Br)c1	16%	/	/	/	/	/
Cc1ccc(NC(=O)CN2C(=O)N/C(=C\c3cccn3-c3cccc(C(=O)O)c3)C2=O)cc1	/	-6%	i	0%	i	0%
SMILES	12-LOX inh	SW480 rereplic	KB-V1 cytotox	MCF10A rereplic	KB-3-1 cytotox	PINK1 expr mod
Cc1cc(C)cc(NC(=O)c2cc3ccccc3oc2=O)c1	12%	/	/	/	/	/
COc1cccc(NC(=O)C2(C)CCN2Cc2ccc(OC(C)C)cc2)c1 (stereo unspecified)	1%	/	?	/	i	2%
CN(C)S(=O)(=O)c1cccc(N=C2NN=C(c3ccccc3)CS2)c1	-12%	13µM*	?	11%	?	32µM*
CCCn1c(=O)[nH]c(=O)c2c1nc(-c1ccc(OCC#N)c(OC)c1)n2CCOC	14%	/	/	/	/	/
COc1cc(/C=C/C(=O)OCC(=O)OC2CC(C)CCC2C(C)C)cc(OC)c1OC (stereo unspecified)	34%	/	/	/	/	/
COc1ccccc1/C=C1\S/C(=N/NC(=O)c2cccc(Br)c2)NC1=O	2%	16%	?	10µM*	8.2µM*	0%
COc1ccccc1NC(=O)C/C(N)=N/OCC(=O)Nc1cccc(Cl)c1	423%	-3%	18µM*	-5%	i	1%
CC(C)(C)NC(=O)CNC(=O)CCc1ncc(-c2ccc(Cl)cc2Cl)o1	-48%	/	/	/	/	/
COc1ccc(NC(=O)CN(C)CC(=O)Nc2ccccc2SC)cc1	-17%	-1%	21µM*	-1%	i	0%
O=C(CN1C(=O)COc2ccc(Cl)cc21)Nc1cccc(F)c1	3%	/	i	/	i	-1%
Cc1ccccc1CNC(=O)C(=O)NCCC1CCCCN1S(=O)(=O)c1ccccc1 (stereo unspecified)	-12%	0%	6.5µM*	15%	?	-3%
O=C(C#Cc1ccccc1)N[C@H]1CC[C@@]23CCCN2C(=O)CCC[C@H]3[C@H]1Cc1ccccc1	-9%	/	/	/	/	/
COc1cc(CNCCc2ccc(S(N)(=O)=O)cc2)ccc1OCc1ccc(Cl)cc1	40µM*	?	?	13µM*	?	5%[38.3 µM]
Cc1ccc(-c2cc(C(=O)OC(C)C(N)=O)c3ccccc3n2)cc1 (stereo unspecified)	-5%	/	/	/	/	/
Cc1nc2ccccc2c2c1CC(C(C)(Cl)Br)O2 (stereo unspecified)	1%	-19%	4.6µM*	2%	?	1%
Cc1ccc(-c2nn(-c3ccccc3)cc2NC(=O)CCl)cc1	?	18µM*	?	?	8.2µM*	1%
CN(C(=S)NC(=O)c1ccccc1Br)C1CCCCC1	-23%	5.8µM*	?	-1%	i	5%[38.3 µM]
COc1ccc(C)cc1CN(C)C(=O)C1CCN(C(=O)c2cccc3ccccc23)CC1	1%	/	/	/	/	/
CCOCCCn1c(C)nc2c(c1=O)c1nc3ccccc3nc1n2CCC1=CCCCC1	?	?	18µM*	?	?	14%
COc1ccc(-c2ccc(CN3C(C)C(=O)N(Cc4cn(CCC5OCCO5)nn4)CCS3(=O)=O)cc2)cc1 (stereo unspecified)	16µM*	/	i	/	i	-2%
O=C(NC(=S)NNC(=O)c1ccccc1O)c1ccc(F)cc1	?	?	i	14%	?	-1%
O=C(Cn1cnc2ccccc2c1=O)N1CCN(Cc2ccc3c(c2)OCO3)CC1	71%	-6%	?	0%	i	0%
